Mean motility score data for 15 molecules are collected here from the supplement of paper PMC10503962.

The test concerns Trichuris muris adult worms. Briefly: mean motility score (Paragon pixel variance) of adult worms (arbitrary units); higher = more motile worms, i.e. less anthelmintic effect; extreme values may be limits of the assay. As to conditions: 100 µM; 24 h. The method, boiled down: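 Single adult Trichuris muris worms, collected from infected NOD SCID mice, were placed in 96-well plates with 100 μL RPMI-1640 plus antibiotics and drug at 100 μM (1% v/v DMSO), then kept at 37°C and 5% CO2 for 24 h. Plates were filmed on an automated phenotyping platform (200 frames, 100 ms apart). Motility score came from Paragon pixel-variance analysis, averaged across replicate wells. Each drug had three worms in three wells, run on three separate occasions, with vehicle and positive controls.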
As for `C/C=C(/C(=C/C)c1ccc(O)cc1)c1ccc(O)cc1` [dienestrol], the mean motility score is 3590.
Molecule `COc1ccc2[nH]cc(CCNC(C)=O)c2c1` [melatonin] yielded a mean motility score of 4410.
To `CCOC(=O)N1CCC(=C2c3ccc(Cl)cc3CCc3cccnc32)CC1.Cl` [loratadine hydrochloride] belongs 0; to `COC(=O)[C@H]1[C@H]2C[C@@H]3c4[nH]c5cc(OC)ccc5c4CCN3C[C@H]2C[C@@H](OC(=O)c2cc(OC)c(OC)c(OC)c2)[C@@H]1OC` [reserpine], 2180.
`C[C@@](Cc1ccc(O)c(O)c1)(NN)C(=O)O` [S-carbidopa]: the mean motility score turned out to be 3900.
To `CN(C)CC[C@@H](c1ccc(Cl)cc1)c1ccccn1.O=C(O)/C=C\C(=O)O` [dexchlorpheniramine maleate] belongs 1140; to `O=P(O)(O)C(O)(Cn1ccnc1)P(=O)(O)O` [zoledronic acid], 1210.
For `NC(CO)(CO)CO` [tromethamine] the value was 2770; for `Nc1ccc(C(=O)O)c(O)c1` [aminosalicylic acid], 4450.
`CC1(C)[C@@H](O[C@H]2O[C@H](C(=O)O)[C@@H](O)[C@H](O)[C@H]2O[C@@H]2O[C@H](C(=O)O)[C@@H](O)[C@H](O)[C@H]2O)CC[C@]2(C)[C@H]3C(=O)C=C4[C@@H]5C[C@@](C)(C(=O)O)CC[C@]5(C)CC[C@@]4(C)[C@]3(C)CC[C@@H]12` [glycyrrhizin] gave a mean motility score of 1890.
In turn, `CC[C@H]1OC(=O)[C@H](C)[C@@H](O[C@H]2C[C@@](C)(OC)[C@@H](O)[C@H](C)O2)[C@H](C)[C@@H](O[C@@H]2O[C@H](C)C[C@H](N(C)C)[C@H]2O)[C@](C)(OC)C[C@@H](C)C(=O)[C@H](C)[C@@H](O)[C@]1(C)O` [clarithromycin] had a mean motility score of 2330.
`Cl.Cl.NCCc1c[nH]cn1` [histamine dihydrochloride] displayed a mean motility score of 2750.
Molecule `Cc1nc(O)c(C#N)cc1-c1ccncc1` [milrinone] displayed a mean motility score of 4250.
To `NCCS(=O)(=O)O` [taurine] belongs 1780; to `CC(=O)OC(C)C[N+](C)(C)C.[Cl-]` (stereo not given) [methacholine chloride], 2220.
